High-throughput results (PubChem)
esBAF inh: SWI/SNF esBAF complex inhibition | hit rate 2% among 350,000 | AID 602393 | mouse ES cells, Bmi1-luciferase knock-in reporter, 24 h; 100% = twice the neutral-well signal | reporter increase, % at 12.5 µM; in the data active = activation above about 40%;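 also: 0% = median of the plate's neutral control wells and 100% = double that signal; a rise in the Bmi1 reporter signal indicates esBAF inhibition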
SKN-1 block: C. elegans SKN-1 inhibition. C. elegans VP596 Pgst-4::GFP/RFP ratio, acrylamide-induced, 24 h. inhibition, % at 21.8 µM. hit rate 0.49% among 360,000. AID 624304;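 active = interference check ratio from 0.5 to 1.5 plus GFP to RFP signal ratio inhibition reaching or exceeding a fixed threshold, cut at about 30% in these data, passing the limit was not always enough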
Vif inh: HIV Vif inhibition; HEK293T cells, Vif self-association by quenched fluorescence, imaging, 24 h; hit rate 0.35% among 340,000; AID 602346; inhibition, % at 7.49 µM; in the data active = inhibition above about 50%, passing the limit was not always enough
SMARCA2 act: activators of SMARCA2 function; activation, % at 9.1 µM; hit rate 1% among 370,000; MG213 cells, MMTV-luciferase reporter, dexamethasone, overnight; in the data active = activation above about 7.8%;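 also: 0% = vehicle wells and 100% = reference activator wells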
GRIN3A LBD mod: modulators (binders) of human NR3A ligand-binding domain; AID 1259313; NR3A LBD differential scanning fluorimetry, Tm shift; 0% = protein alone, 100% = glycine-bound protein; Tm shift relative to glycine control, % at 25 µM; hit rate 2.5% among 340,000;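 active = melting temperature shift of at least 10% of the positive control shift, at one fixed dose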
NadD block: NadD (S. aureus) enzyme inhibition; inhibition, % at 20 µM; hit rate 0.78% among 360,000; purified NadD enzyme, colorimetric absorbance read-out; in the data active = inhibition above about 26%
* = called active by the depositor; ? = inconclusive; . = no result given. Only some compounds are listed: those with a hit (about 5.2% of all), similar ones and a draw of the others.

SMILES | esBAF inh | SKN-1 block | Vif inh | SMARCA2 act | GRIN3A LBD mod | NadD block
CCOc1ccc2nc(SCc3ccc(OC)cc3)sc2c1 | . | 5 | 2 | 1 | 2 | 7
Cc1ccc2cc(CN(CC3CCCO3)C(=O)Nc3ccccc3F)c3nnnn3c2c1 (stereo not given) | 45* | 6 | 13 | 0 | 4 | 1
O=C(CN1CCCC1)N1c2ccccc2Sc2ccc(C(F)(F)F)cc21 | -2 | -9 | 5 | -1 | -7 | -4
COc1ccc(-c2nn(-c3ccccc3)cc2/C=C(\CC(=O)O)c2nc3ccccc3s2)cc1OC | 40* | -2 | -10 | 2 | -10 | 17
CN(C)C(=O)C[C@H]1C=C[C@H](NC(=O)NC2CCCC2)[C@@H](CO)O1 | -5 | . | . | . | . | .
Cc1c(C(=O)N2c3ccccc3CC2C)oc2ccccc12 (stereo not given) | 85* | 6 | -5 | 5 | 4 | -3
C[C@H](CO)N1C[C@H](C)[C@H](CN(C)C(=O)Nc2ccc(F)cc2)Oc2ccc(NC(=O)Nc3ccc4c(c3)OCO4)cc2C1=O | 0 | . | . | . | . | .
Oc1ccc(/C=N/Nc2ncnc3c2ncn3Cc2ccccc2)cc1O | . | 3 | 21 | 0 | 5 | 39*
Cc1noc(C)c1S(=O)(=O)N(C)C[C@H]1Oc2c(cccc2N(C)C)C(=O)N([C@@H](C)CO)C[C@@H]1C | -4 | . | . | . | . | .
COC(=O)Cn1c2nc3ccccc3nc2c2cccc(C)c21 | 6 | -13 | -3 | 0 | 2 | -7
CC(C)C#Cc1cnc2c(c1)C(=O)N([C@@H](C)CO)C[C@@H](C)[C@@H](CN(C)C(=O)Cc1ccncc1)O2 | 1 | . | . | . | . | .
Cc1noc(C)c1COc1ccc(C(=O)OCC(=O)c2ccc3c(c2)OCCO3)cc1 | -3 | -6 | -21 | -4 | 11* | 5
Cc1cccc(NC(=S)NNC(=O)c2csc(C(C)C)c2)c1 | 6 | -6 | -10 | 0 | -4 | 8
CCOc1nc(-c2ccccc2)ccc1-c1noc(COC)n1 | 2 | 0 | -1 | -2 | 3 | -9
COc1cccc(-c2csc(N3CCN(C(=O)Nc4ccc(Cl)cc4)CC3)n2)c1 | . | 8 | -12 | -4 | 15* | 8
CCC(C)[C@H](NS(=O)(=O)c1ccc(C)cc1)C(=O)N1CCC(C(=O)N[C@@H](Cc2ccccc2)C(=O)O)CC1 (stereo not given in full) | -1 | -8 | 2 | -3 | 13* | -1
CCOC(=O)c1c(CC(C)C)csc1NC(=O)COC(=O)C1=NNC(=O)CC1 | . | -1 | -8 | 2 | 0 | 1
Cc1ccc(S(=O)(=O)N(C)C[C@@H]2Oc3ccc(NC(=O)CCCN(C)C)cc3C(=O)N([C@@H](C)CO)C[C@@H]2C)cc1 | -1 | . | . | . | . | .
CN1C(=O)c2cc(NC(=O)c3ccc(C(F)(F)F)cc3)ccc2OC[C@H]2O[C@@H](CC(=O)O)CC[C@H]21 | 2 | . | . | . | . | .
COc1cccc(C(=O)NCc2ccc(-c3nc4ccccc4s3)cc2)c1 | 52* | 3 | 1 | -1 | 0 | 3
CC(=O)n1cc(/C=N/NC(=O)c2ccc(Cl)cc2)c2ccccc21 | ? | 17 | -1 | 0 | 15* | 0
CC(C)(C)[C@H](NC(=O)c1ccc(N)c(Cl)c1)C(=O)N1CCC[C@H]1C(=O)N[C@H](C#N)CC(=O)O | 5 | 4 | -9 | -7 | . | -2
Oc1ccc(/C=N/N2CCN(C3c4ccccc4-c4ccccc43)CC2)cc1 | -14 | -3 | -2 | -2 | 5 | 1
Cc1noc(C)c1S(=O)(=O)Nc1ccc2c(c1)C(=O)N([C@H](C)CO)C[C@@H](C)[C@H](CN(C)Cc1ccncc1)OCCCC[C@@H](C)O2 | -2 | . | . | . | . | .
Cn1c(-c2c(N)n(CCc3ccccc3)c3nc4ccccc4nc23)nc2ccccc21 | . | 19 | 0 | . | 11* | 10
SMILES | esBAF inh | SKN-1 block | Vif inh | SMARCA2 act | GRIN3A LBD mod | NadD block
C[C@H]1CN([C@@H](C)CO)C(=O)Cc2cc(NS(=O)(=O)c3cn(C)cn3)ccc2O[C@H]1CN(C)S(=O)(=O)c1ccc(F)cc1 | -3 | . | . | . | . | .
COc1ccc(-c2csc(N3CCC(C(N)=O)CC3)n2)cc1 | 50* | 18 | -2 | 1 | -1 | -2
C[C@H](CO)N1C[C@H](C)[C@@H](CN(C)Cc2ccc(-c3ccccc3)cc2)Oc2ccc(NS(=O)(=O)c3ccc(Cl)cc3)cc2CC1=O | 3 | . | . | . | . | .
CCOC(=O)c1c(NC(=O)C(=O)N/N=C/c2ccc(O)c(OC)c2)sc2c1CCCCC2 | . | 6 | -1 | -1 | -1 | 32*
CCC(=O)Nc1nnc(Cc2ccccc2)s1 | -5 | -3 | 16 | 6 | 3 | -9
CN1CCN(c2ccc(S(=O)(=O)N3CCCCC3)cc2NC(=O)/C=C/c2ccc(Cl)c([N+](=O)[O-])c2)CC1 | -5 | 2 | 4 | -1 | -6 | 8
Cc1onc(-c2ccccc2)c1C(=O)Nc1nc2c(s1)C(=O)CC(C)(C)C2 | -2 | 40* | 2 | -2 | 0 | -3
O=[N+]([O-])c1ccc(/C=N/NC(=S)Nc2ccc(Cl)cc2Cl)s1 | -9 | -2 | -4 | -3 | 11* | 8
Cc1cncc(N2CCN(c3ccccn3)CC2)n1 | 7 | 4 | . | 0 | . | -6
Cc1cccc2c1-c1sc(C(=O)N3CCCCC3)cc1CO2 | 68* | 32 | -8 | 1 | 0 | -11
CC(Oc1ccc(Cl)cc1Cl)C(=O)Nc1ccc(S(=O)(=O)Nc2cnc3ccccc3n2)cc1 (stereo not given) | . | . | . | . | 18* | .
O=c1oc(-c2ccccc2)cc(Cl)c1Cl | -16 | -15 | 8 | -9 | 0 | -6
COc1cccc(CNC(=O)C[C@H]2C=C[C@H](NS(=O)(=O)c3ccccc3OC)[C@@H](CO)O2)c1 | 2 | . | . | . | . | .
Cc1ccc(-c2cnc3c(c2)C(=O)N([C@H](C)CO)C[C@@H](C)[C@@H](CN(C)CC2CCOCC2)O3)cc1 | 5 | . | . | . | . | .
C[C@H](CO)N1C[C@H](C)[C@H](CN(C)S(=O)(=O)c2cn(C)cn2)Oc2ccc(NS(C)(=O)=O)cc2CC1=O | 0 | . | . | . | . | .
COc1ccc(C(=O)N/N=C/c2ccc3cccc(OCc4ccccc4)c3n2)cc1 | 64* | 24 | 0 | -1 | -1 | 23
C[C@H](CO)N1C[C@H](C)[C@@H](CN(C)C(=O)c2ccccc2)OCCCC[C@H](C)Oc2ccc(NS(=O)(=O)c3ccccc3)cc2C1=O | -4 | . | . | . | . | .
O=C(C1=NN[C@@H]2C(=O)N(c3cccc(C(F)(F)F)c3)C(=O)[C@H]12)C(c1ccccc1)c1ccccc1 | . | 14 | -5 | 0 | 16* | 14
C/C=C/c1ccc(OCCNCc2ccccc2)c(OC)c1 | -5 | 0 | 70* | 1 | -1 | -2
CC(=O)N(C)C[C@@H]1Oc2ncc(-c3ccc(C)cc3)cc2C(=O)N([C@@H](C)CO)C[C@@H]1C | -1 | . | . | . | . | .
Cc1ccsc1/C=N/NC(=O)c1c[nH]c2ccccc12 | 36 | 6 | 11 | 6 | 15* | -1
COc1cccc2c1C(=O)c1c(O)c3c(c(O)c1C2=O)CC(O)(C(=O)CO)CC3OC1CC(N(C)C)C(O)C(C)O1 (stereo not given) | . | 83 | -5 | -11 | 2 | 33*
Cc1cccc(C(=O)Oc2ccc(/C=N/NC(=O)c3cc(O)cc(O)c3)cc2)c1 | -4 | 4 | 10 | -1 | 14* | 16
COCC(=O)Nc1ccc2c(c1)OC[C@H](C)N(CC1CC1)C[C@@H](C)[C@H](OC)CN(C)C2=O | -3 | . | . | . | . | .
